This is an account of results in PubChem BioAssay (Tox21).

Calls of active or inactive are those of the source. The call rests on the fitted dose curve.

Sequence of Thyrotropin-releasing hormone receptor (Homo sapiens) (P34981 whole entry, looked up): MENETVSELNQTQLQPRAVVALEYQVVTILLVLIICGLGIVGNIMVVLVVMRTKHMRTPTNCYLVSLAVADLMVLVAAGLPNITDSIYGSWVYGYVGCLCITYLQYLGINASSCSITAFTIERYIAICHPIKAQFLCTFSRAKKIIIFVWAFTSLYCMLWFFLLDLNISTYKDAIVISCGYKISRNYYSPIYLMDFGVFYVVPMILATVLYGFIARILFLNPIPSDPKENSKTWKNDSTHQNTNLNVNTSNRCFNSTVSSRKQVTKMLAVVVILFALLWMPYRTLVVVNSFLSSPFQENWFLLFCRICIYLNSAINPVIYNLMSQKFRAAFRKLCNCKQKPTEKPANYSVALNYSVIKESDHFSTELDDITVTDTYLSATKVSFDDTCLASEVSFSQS

The target in the assay is Thyrotropin-releasing hormone receptor (Homo sapiens) (UniProt P34981). Put plainly: qHTS assay to identify small molecule agonists of the thyrotropin-releasing hormone receptor (TRHR) signaling pathway (AID 1346891).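 Further: HEK293 cells expressing TRHR with calcium dye readout.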 To be noted: TRHR-HEK293 calcium fluorescence, agonist mode; series mostly up to 57.6 µM. From the text:
National Center for Advancing Translational Sciences [NCATS] NIH Chemical Genomics Center [NCGC] U.S. Environmental Protection Agency [EPA] National Institutes of Environmental Health Sciences [NIEHS] National Toxicology Program [NTP] Assay overview: Thyrotropin-releasing hormone (TRH) receptor (TRHR) is a G-protein-coupled receptor which binds the tripeptide thyrotropin releasing hormone. TRHR is found in the brain and, when bound by TRH, acts (through phospholipase C) to increase intracellular inositol trisphosphate. It plays a crucial role in the anterior pituitary where it controls the synthesis and secretion of thyroid stimulating hormone and prolactin. The TRHR-Hek293 assay is a cell-based assay, and it has the potential to screen G protein-coupled receptors. A compound/drug can either activate (agonist) or suppress (antagonist) GPCRs that can be monitored by levels of intracellular calcium. Using this assay, the Tox21 10K compound library was screened to identify potential TRHR agonists.
Assay Protocol Summary: The TRHR-Hek293 cells were dispensed at 1500cells/4uL/well in 1536-well black-clear bottom plates using a Multidrop dispenser. After the assay plates were incubated at a 37 C/5% CO2 incubator for 18 hours, 4 uL of Dye-Loading Solution was added to each well. The plates were incubated at 37 C for 2 hours. For agonist mode, 23 nL of compounds dissolved in DMSO, positive controls or DMSO only was transferred to the assay plate by a pin tool. The fluorescence intensity in the plates was measured using FDSS 7000EX kinetic plate reader for 3 min at 1 sec intervals. Each test compound was measured at 15 concentrations and in triplicates.
For orientation: In qHTS, concentration-response curves come from the screen itself.
`ClC(Cl)=C(Cl)C(Cl)=C(Cl)Cl`: the outcome was inactive.

For the molecule `Cc1cccc(N=Nc2ccc(N(C)C)cc2)c1`, the result was inactive.

In the case of `CCC[CH2][Sn]([Cl])([Cl])[CH2]CCC`, the result was inactive.

With `CCCCCCCCCCCCCl`, the outcome was inactive.

With `ClCc1ccccn1`, the result was inactive.

Consider `CCNCC`, for which the outcome was inactive.

For the molecule `Oc1ccc(Cl)cc1Cl`, the outcome was inactive.

Consider `CCOP(=O)(OCC)OCC`, for which the result was inactive.

For `CN(C)c1ccccc1`, the result was inactive.

As to `COC(=O)Nc1nc2ccccc2[nH]1`, the result was inactive.

Take `CN(C)c1nc(=O)n(C2CCCCC2)c(=O)n1C`: the result was inactive.

Regarding `CC1(C)Cc2cccc(O)c2O1`, the outcome was inactive.

As to `CSc1nc(NC(C)C)nc(NC(C)C)n1`, the outcome was inactive.

Consider `C[N+](C)(C)C`, for which the outcome was inactive.

For the molecule `Nc1ccc([N+](=O)[O-])cc1N`, the result was inactive.

Consider `[CH3][Sn]([Cl])([Cl])[Cl]`, for which the outcome was inactive.

Regarding `CC(C)(C#N)N=NC(C)(C)C#N`, the outcome was inactive.

With `CCC/C=N/O`, the result was inactive.

For `CC(C)Nc1ccc(Nc2ccccc2)cc1`, the outcome was inactive.

For `Clc1ccccc1-c1nnc(-c2ccccc2Cl)nn1`, the outcome was inactive.

For the molecule `COP(=O)(NC(C)=O)SC` (stereo not given), the result was inactive.

Regarding `CC(C)=CC1C(C(=O)OCN2C(=O)C3=C(CCCC3)C2=O)C1(C)C` (stereo not given), the result was inactive.

With `CC(C)COC(=O)c1ccccc1C(=O)OCC(C)C`, the outcome was inactive.

Take `CCCCOCC1CO1` (stereo not given): the result was inactive.

With `OC(c1ccc(Cl)cc1)(c1cncnc1)c1ccccc1Cl` (stereo not given), the outcome was inactive.

With `CC(C)(O)C#N`, the outcome was inactive.

`O=NN(c1ccccc1)c1ccccc1`: the outcome was inactive.

For the molecule `CCCCCCCCCc1ccc(O)cc1`, the result was inactive.

`N#Cc1nn(-c2c(Cl)cc(C(F)(F)F)cc2Cl)c(N)c1S(=O)C(F)(F)F` (stereo not given): the outcome was inactive.

As to `CC(C)(c1ccc(OCC2CO2)cc1)c1ccc(OCC2CO2)cc1` (stereo not given), the outcome was inactive.

For `N#CCCCCC#N`, the result was inactive.

As for `Oc1ccc(Cl)cc1Cc1ccccc1`, the outcome was inactive.

For the molecule `CC1(C)C(C(=O)OC(C#N)c2cccc(Oc3ccccc3)c2)C1(C)C` (stereo not given), the result was inactive.

As to `COP(=S)(OC)SCn1nnc2ccccc2c1=O`, the outcome was inactive.

Turning to `O=P(OCCCl)(OCCCl)OCCCl`, the result was inactive.

Regarding `CCOC(=O)c1ccccc1N`, the outcome was inactive.

As for `COc1ccc(C=O)cc1OC`, the outcome was inactive.

Take `c1ccc2c(c1)Nc1ccccc1S2`: the outcome was inactive.

Turning to `N#Cc1cccnc1`, the result was inactive.

Turning to `C[C@]12CC[C@H]3[C@@H](CCC4=CC(=O)CC[C@@H]43)[C@@H]1CC[C@@H]2O`, the outcome was inactive.
